# Records with an inconclusive call do not appear. Activity calls are given as the source filed them. Calls come from the whole dose curve; as a rule, active = well fitted curve in the direction sought with a large enough effect; inconclusive = small, poorly fitted or top-dose-only effect, or another doubt; inactive = no such curve, though single readings can be large; an effect the other way counts as inactive or inconclusive.
# Test system: Zika virus NS2B-NS3 protease (linked construct)
# Test: Primary screen NINDS Rhodamine qHTS for Zika virus inhibitors (AID 1347160); note: nearly all actives have a fitted effect of over 55% in size
# Details: purified NS2B-NS3 protease, Rhodamine110 substrate fluorescence; series mostly up to 57.1 µM
# Procedure, shortened: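 Rhodamine110-peptide cleavage (1.5 µM substrate) by 25 nM linked NS2B-NS3 enzyme at pH 8.0 (Tris, Tween 20), after 15 min RT preincubation with compounds; 15-min fluorescence change normalized to controls and Hill-fitted.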
row,SMILES,outcome
1,Cc1ccc(C(=O)C(C)CN2CCCCC2)cc1 (centres undefined),inactive
2,NC(=NCCCCCCN=C(N)/N=C(\N)Nc1ccc(Cl)cc1)/N=C(\N)Nc1ccc(Cl)cc1,inactive
3,COC(=O)C1=C(C)NC(C)=C(C(=O)O[C@@H]2CCCN(Cc3ccccc3)C2)[C@@H]1c1cccc([N+](=O)[O-])c1,inactive
4,C#C[C@]1(OC(C)=O)CC[C@H]2[C@@H]3CCC4=C[C@@H](OC(C)=O)CC[C@@H]4[C@H]3CC[C@@]21C,inactive
5,COc1ccc(CN2CCN(C(c3ccc(F)cc3)c3ccc(F)cc3)CC2)c(OC)c1OC,inactive
6,CC(=O)O[C@]1(C(C)=O)CC[C@H]2[C@@H]3C[C@H](C)C4=CC(=O)CC[C@]4(C)[C@H]3CC[C@@]21C,inactive
7,CN1C(CCl)Nc2cc(Cl)c(S(N)(=O)=O)cc2S1(=O)=O (centres undefined),inactive
8,CCCCS(=O)(=O)N[C@@H](Cc1ccc(OCCCCC2CCNCC2)cc1)C(=O)O,inactive
9,CN1CCC[C@@H]1c1cccnc1,inactive
10,O=c1[nH]c(=O)n([C@H]2CCCO2)cc1F,inactive
11,CC(C)(C)NC(=O)[C@@H]1CN(Cc2cccnc2)CCN1C[C@@H](O)C[C@@H](Cc1ccccc1)C(=O)N[C@H]1c2ccccc2C[C@H]1O,inactive
12,Cc1nc2n(c(=O)c1CCN1CCC(c3noc4cc(F)ccc34)CC1)CCC[C@H]2O,inactive
13,Cc1ccccc1C(=O)Nc1ccc(C(=O)N2CCCC(N(C)C)c3ccccc32)cc1 (centres undefined),inactive
14,CN(C)CCCOc1nn(Cc2ccccc2)c2ccccc12,inactive
15,COC(=O)CCc1ccc(OCC(O)CNC(C)C)cc1 (centres undefined),inactive
16,CN1CCN(C(c2ccccc2)c2ccccc2)CC1,inactive
17,O=C(OCCOCCO)c1ccccc1Nc1cccc(C(F)(F)F)c1,inactive
18,OC[C@H]1O[C@H](O[C@]2(CCl)O[C@H](CCl)[C@@H](O)[C@@H]2O)[C@H](O)[C@@H](O)[C@H]1Cl,inactive
19,CN1[C@@H]2CC[C@H]1CC(OC(=O)c1c[nH]c3ccccc13)C2 (some centres undefined),inactive
20,COc1cccc(OC)c1C(=O)N[C@@H]1C(=O)N2[C@@H]1SC(C)(C)[C@@H]2C(=O)O,inactive
21,CC(C)n1nc(-c2cc3cc(O)ccc3[nH]2)c2c(N)ncnc21,inactive

# Molecular target: Lysine-specific demethylase 5B (Homo sapiens) (UniProt Q9UGL1)
# Sequence (Q9UGL1 whole entry, looked up): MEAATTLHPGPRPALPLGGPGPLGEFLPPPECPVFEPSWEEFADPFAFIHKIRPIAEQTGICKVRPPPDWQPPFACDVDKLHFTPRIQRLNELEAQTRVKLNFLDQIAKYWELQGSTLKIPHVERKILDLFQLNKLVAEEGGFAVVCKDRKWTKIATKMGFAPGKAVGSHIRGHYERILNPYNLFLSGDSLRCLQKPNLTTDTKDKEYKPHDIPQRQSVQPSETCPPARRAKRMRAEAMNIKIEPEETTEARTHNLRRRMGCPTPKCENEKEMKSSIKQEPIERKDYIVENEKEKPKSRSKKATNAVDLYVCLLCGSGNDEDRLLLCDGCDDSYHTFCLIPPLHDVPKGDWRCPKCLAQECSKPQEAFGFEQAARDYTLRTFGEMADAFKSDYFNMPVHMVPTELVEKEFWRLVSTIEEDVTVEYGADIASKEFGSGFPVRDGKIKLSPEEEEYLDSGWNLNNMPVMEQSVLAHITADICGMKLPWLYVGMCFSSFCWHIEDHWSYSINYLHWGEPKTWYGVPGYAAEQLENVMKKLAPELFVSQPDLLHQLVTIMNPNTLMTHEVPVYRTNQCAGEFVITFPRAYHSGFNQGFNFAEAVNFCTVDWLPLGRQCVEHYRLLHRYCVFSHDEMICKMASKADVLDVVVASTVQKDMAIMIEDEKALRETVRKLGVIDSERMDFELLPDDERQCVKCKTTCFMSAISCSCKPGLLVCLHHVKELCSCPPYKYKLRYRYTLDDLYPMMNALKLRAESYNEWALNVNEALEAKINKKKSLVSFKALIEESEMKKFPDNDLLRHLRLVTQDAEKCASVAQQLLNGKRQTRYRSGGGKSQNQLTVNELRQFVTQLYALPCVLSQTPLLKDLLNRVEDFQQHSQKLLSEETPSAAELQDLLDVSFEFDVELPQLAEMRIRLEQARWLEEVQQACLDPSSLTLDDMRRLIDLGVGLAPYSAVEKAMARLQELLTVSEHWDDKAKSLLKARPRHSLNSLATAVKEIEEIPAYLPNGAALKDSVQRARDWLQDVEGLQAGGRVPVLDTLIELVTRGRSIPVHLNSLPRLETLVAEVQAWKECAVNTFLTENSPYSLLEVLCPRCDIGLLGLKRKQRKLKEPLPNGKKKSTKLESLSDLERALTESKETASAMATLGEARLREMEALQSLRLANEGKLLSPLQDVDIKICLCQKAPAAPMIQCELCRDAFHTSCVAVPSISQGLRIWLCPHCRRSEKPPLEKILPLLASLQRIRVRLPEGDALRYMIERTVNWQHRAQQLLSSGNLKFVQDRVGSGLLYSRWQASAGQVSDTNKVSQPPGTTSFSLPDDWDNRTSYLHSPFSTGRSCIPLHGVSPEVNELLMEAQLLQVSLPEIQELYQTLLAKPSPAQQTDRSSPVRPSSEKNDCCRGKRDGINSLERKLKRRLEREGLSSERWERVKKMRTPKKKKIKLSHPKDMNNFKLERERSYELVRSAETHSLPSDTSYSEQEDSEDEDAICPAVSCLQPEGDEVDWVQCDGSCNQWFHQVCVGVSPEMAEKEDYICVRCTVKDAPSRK
# Test: Optimization screen for KDM5B Histone Demethylases FDH coupled qHTS against the LOPAC library (AID 1347166)
# Details: KDM5B demethylation, FDH-coupled NADH fluorescence (FDH is formaldehyde dehydrogenase); series mostly up to 57.5 µM
# Procedure, shortened: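 KDM5BDeltaAP (200nM final) in 50mM HEPES pH 7.5, 0.01% Tween-20 was preincubated with compound for 10 min at room temperature. A substrate mix of 12.5uM H3K4Me3, 25uM a-ketoglutarate, ascorbate, Fe2+, NAD+ and formaldehyde dehydrogenase was then added. NADH fluorescence (340/450 nm) was read initially and after 30 min.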
row,SMILES,outcome
1,COC(=O)[C@H]1[C@H]2C[C@H]3c4[nH]c5ccccc5c4CCN3C[C@H]2CC[C@@H]1O,inactive
2,C[C@]12CC[C@@H]3c4ccc(O)cc4CC[C@H]3[C@@H]1CC[C@@H]2O,inactive
3,COc1cc2c(cc1O)CC[C@@H]1[C@@H]2CC[C@]2(C)[C@@H](O)CC[C@@H]12,inactive
